Compounds with a hit are over-represented: about 0.41% of the library has one in this group of screens.
GAA spleen mod: inhibits or activates alpha-glucosidase in human spleen homogenate; P10253; human spleen homogenate, 4-MU-alpha-glucoside fluorescence; Potency, µM (top dose mostly 79.9 µM), hits mostly inhibitors; 240,000 tested, 0.006% active; AID 2112
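Human spleen homogenate (1 ug) with 4-methylumbelliferyl-alpha-D-glucopyranoside (1 mM final) in 50 mM citrate/phosphate pH 5.0, 0.01% Tween-20; 40 min at 37 C. Stopped at pH 10; 4-MU fluorescence Ex 365/Em 440 nm; AC50 by Hill fit.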
GLA spleen mod: alpha-galactosidase A (human) modulation; P06280; human spleen homogenate, 4MU-alpha-Gal fluorescence, 40 min; Potency, µM (titrated, usually from 80 µM), hits mostly inhibitors; 240,000 tested, 0.008% active
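Fluorogenic readout (Ex 365/Em 440 nm) of 4-methylumbelliferone released from 1 mM 4-MU-alpha-galactoside by spleen homogenate, 40 min at 37C, pH 5.0. Data normalized to no-enzyme and enzyme controls; Hill-equation AC50 from compound titrations.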
N370S GC: N370S glucocerebrosidase modulation, Gaucher chaperone candidate; P04062; N370S GC spleen homogenate, 4MU-glucoside fluorescence; Potency, µM (highest dose often 59.4 µM), actives largely listed as inhibitors; 330,000 tested, 0.092% active; AID 2101
GAA glycogen mod: alters human alpha-glucosidase cleavage of glycogen; 300,000 tested, 0.38% active; recombinant GAA, glycogen substrate, Amplex Red glucose oxidase fluorescence; P10253; Potency, µM (highest dose often 76.4 µM), actives largely listed as inhibitors;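 further: the screen sought inhibitors and activators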
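Recombinant human enzyme (4 nM); glycogen substrate; 37 C, 40 min, pH 5.0. Readout: coupled glucose oxidase/Amplex Red fluorescence.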
GAA inh: alpha-glucosidase (human) inhibition | purified human GAA, 4-MU-alpha-glucoside fluorescence | AID 1466 | P10253 | Potency, µM (highest dose often 76.9 µM), actives largely listed as inhibitors | 200,000 tested, 0.005% active
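Activity normalized between no-enzyme (basal) and enzyme-only wells. Conditions: 4 nM human enzyme, 400 uM fluorogenic substrate, citrate/phosphate pH 5.0 with Tween-20, 20 min room temperature, compounds up to 77 uM.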
GLA inh pH 4.5: alpha-galactosidase A (human) inhibition, pH 4.5 | P06280 | purified enzyme, 4-MU-alpha-Gal fluorescence, pH 4.5 | activity change, negative = inhibition, % at 105 µM | 230,000 tested, under 10 active | AID 1467
Target sequence (P06280 whole entry, looked up): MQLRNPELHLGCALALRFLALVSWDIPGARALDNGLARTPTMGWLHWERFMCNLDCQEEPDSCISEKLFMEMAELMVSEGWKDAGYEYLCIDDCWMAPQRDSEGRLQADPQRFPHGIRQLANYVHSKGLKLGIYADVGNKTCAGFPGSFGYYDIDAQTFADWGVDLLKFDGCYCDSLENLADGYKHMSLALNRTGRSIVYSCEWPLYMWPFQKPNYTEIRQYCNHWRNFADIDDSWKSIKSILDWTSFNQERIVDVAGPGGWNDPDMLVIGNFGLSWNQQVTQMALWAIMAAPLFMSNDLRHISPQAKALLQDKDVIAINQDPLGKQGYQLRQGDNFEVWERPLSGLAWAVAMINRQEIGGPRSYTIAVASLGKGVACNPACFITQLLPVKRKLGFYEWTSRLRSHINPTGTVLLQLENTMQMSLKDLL
Numbers stand for hits; . = inactive; ? = inconclusive; / = no result shown; [ ] = another dose, or the depositor's remark. The call rests on the fitted dose curve; in most records, active means well fitted curve in the direction sought with a large enough effect; inconclusive means small, poorly fitted or top-dose-only effect, or another doubt; inactive means no such curve, though single readings can be large; an effect the other way counts as inactive or inconclusive.

SMILES	GAA spleen mod	GLA spleen mod	N370S GC	GAA glycogen mod	GAA inh	GLA inh pH 4.5
CC(=O)c1ccc(N2CCOCC2)cc1O	.	.	.	/	/	/
O=C(NC1(C(F)(F)F)Oc2ccccc2O1)N1CCCC1	.	.	.	7.88µM	.	.
CCNc1ccc(C(=O)O)cc1N	.	.	.	?	.	.
CC(C)Nc1nc(NC(C)C)nc(N(C)N)n1	.	.	/	28.2µM	.	.
COc1ccc2[nH]cc(CCNc3ccnc(-c4ccc(N(C)C)cc4)n3)c2c1	.	?	?	/	/	/
CC(=O)Oc1ccc(-c2csnn2)cc1	.	.	.	.	.	.
C/C(=N\Nc1ccc(Cl)cc1)c1ccccn1	.	.	.	7.1µM	.	.
COc1cc(/C=N\Nc2nc3ccccc3[nH]2)cc(OC)c1OC	.	.	.	16µM	.	.
COc1ccccc1CNc1ccc(-c2nc(-c3cccc(C)c3)no2)cc1[N+](=O)[O-]	/	/	/	.	/	/
CC(=O)Oc1cc2oc(=O)cc(C)c2cc1OC(C)=O	?	?	?	7.88µM	?	?
Cc1c(N/C=C/C(=O)c2ccc(Cl)cc2)c(=O)n(-c2ccccc2)n1C	.	.	.	14µM	.	.
COc1ccc(NC(=O)Cn2c(=O)n(C(C)C)c(=O)c3oc4ccccc4c32)cc1Cl	/	/	/	.	/	/
Cc1cc(C)nc(-n2nc(C)cc2Nc2ccccc2)n1	.	.	.	.	.	.
CC1N(C)c2cccc3cccc(c23)N1C	.	.	.	12µM	.	.
CC(=O)/C(=N/Nc1cccc(Cl)c1)N1CCOCC1	.	.	.	14µM	.	.
CN(C)c1ccc(N=Cc2ccco2)cc1	.	.	.	?	.	.
O=C(NCc1ccccc1Cl)c1ccc2c(O)c(S(=O)(=O)c3ccccc3)c(=O)[nH]c2c1	/	/	/	.	/	/
COc1cccc(N2C(=O)CC(N3CCc4ccccc43)C2=O)c1 (configuration not stated)	.	.	.	40µM	.	.
Oc1cccc(NC(=S)N=Nc2c(O)[nH]c3ccc(Br)cc23)c1	.	.	7.9µM	.	/	.
CCN(CCN(C)C)C(=O)C1CCN(S(=O)(=O)c2c(C)noc2/C=C/c2ccccc2F)CC1	/	/	7.08µM	.	/	/
CCC(=O)NCCc1nc2cc(NC(=O)c3cccc([N+](=O)[O-])c3)ccc2n1C	/	/	.	.	/	/
CC/C=C\C/C=C\C/C=C\C/C=C\C/C=C\C/C=C\CCC(=O)O[C@H](COCCCCCCCCCCCCCCCC)COP(=O)([O-])OCC[N+](C)(C)C	.	.	.	/	/	.
CN1CCN(c2ncc3nc(CCc4ccccc4)c(=O)n(C)c3n2)CC1	.	.	.	/	/	/
Cc1ccc(CNC(=O)Cc2cccs2)cc1	.	.	.	.	.	.
CCOC(=O)c1c(C)[nH]c(C=Nc2ccccc2)c1O	.	.	.	.	.	.
SMILES	GAA spleen mod	GLA spleen mod	N370S GC	GAA glycogen mod	GAA inh	GLA inh pH 4.5
CCN1CCN(c2cc(C)c3cc(NC(=O)/C=C/c4ccc(C)cc4)ccc3n2)CC1	/	/	/	.	/	/
CC(=O)NC(=S)Nc1ccc(NC(=S)NC(=O)c2cccs2)cc1	/	/	.	.	/	/
CCOc1ccc(CCNC(=O)CN2C(=O)COc3ccc(S(=O)(=O)N4CCCC4)cc32)cc1	/	/	/	.	/	/
C[C@H]1Cc2c(-c3ccccc3)nc3c(c2CO1)CN(C(=O)Nc1cccc(C#N)c1)CC3	.[17.4 µM]	.[17.5 µM]	.[12.8 µM]	/	/	.
COCCCNC(=S)NNC(=S)Nc1ccc(OC)cc1	.	.	.	4.47µM	/	.
O=C1c2[nH]nc(-c3ccccc3O)c2C(c2ccc(Cl)cc2)N1Cc1ccco1 (configuration not stated)	/	/	/	.	/	/
CCc1ccc(CNc2ccc(N3CCN(C(C)=O)CC3)cc2)cc1	.	.	.	?	.	.
CCOc1ccc(NC(=O)CN(c2ccc(OCC)cc2)S(=O)(=O)c2c(C)[nH]c(=O)[nH]c2=O)cc1	.	.	6.3µM	.	.	.
COc1cccc(CNC(=O)c2cc3cc(C)ccc3n2C)c1	/	/	/	.	/	/
CCOC(=O)Cc1csc(NC(=O)Nc2ccc(OC(F)(F)F)cc2)n1	.	.	.	.	.[15.4 µM]	.
Cc1c(NC(=S)N/N=C/c2ccc(O)cc2)c(=O)n(-c2ccccc2)n1C	.	.	.	7µM	?	.
Oc1ccccc1Nc1nc(NCc2ccccc2)c2ccccc2n1	.	.	11µM	7.1µM	.	.
COc1ccc(CC(N)C(=O)N[C@H]2[C@@H](O)[C@H](n3cnc4c(N(C)C)ncnc43)O[C@@H]2CO)cc1 (some centres not stated)	.	.	.	/	/	.
O=C(CCC(=O)N1CCOc2ccccc21)NCc1cccs1	/	/	/	.	/	/
Cc1ccc(N=Nc2c(N)n[nH]c2N)cc1	/	/	.	?	/	/
Cc1cc(C)nc(SCC(=O)Nc2ccc(S(=O)(=O)Nc3ncccn3)cc2)n1	.	.	.	3.5µM	.	.
COc1ccc(CCNC(=O)CCc2c(C)nc3cc(-c4ccccc4OC)nn3c2C)c(OC)c1	/	/	/	.	/	/
Cc1cccc(-c2ccc(C=Nc3c(C)n(C)n(-c4ccccc4)c3=O)o2)c1	.	.	.	3.95µM	.	.
C#CCCOC(=O)N1C2=NC(C(=O)OC)=C(C(=O)OC)[C@@H]3N(CC#CC)c4ccccc4[C@]23C[C@H]1C(=O)OC	.[17.4 µM]	.[17.5 µM]	.[12.8 µM]	/	/	.
O=c1[nH][nH]cc1C=Nc1ccccc1O	.	.	.	?	.	.
Nc1nc(-c2ccccc2)c(N=Nc2ccc(Cl)cc2)s1	.	.	2.51µM	.	.	.
CCOC(=O)Cc1csc(Nc2c(C)n(C)n(-c3ccccc3)c2=O)n1	.	.	.	10µM	.	.
O=C(COc1ccc(Br)cc1)NCCN1CCCC1	/	/	.	.	/	/
O=C1/C(=C/c2ccc(O)c(O)c2)Oc2cc(O)ccc21	.	.	.	22.4µM	/	.
COc1cccc(-c2cc(NCc3ccccc3)ncn2)c1	.	.	.	/	/	/
SMILES	GAA spleen mod	GLA spleen mod	N370S GC	GAA glycogen mod	GAA inh	GLA inh pH 4.5
COc1ccc(S(=O)(=O)N2CCC(C(=O)Nc3ccc(Oc4ccccc4)cc3)CC2)cc1OC	/	/	/	11.2µM	/	/
COc1ccc(Nc2nc(-c3ccccc3)nc3ccccc23)cc1S(=O)(=O)N1CCOCC1	.	.	14µM	.	/	.
CCOC(=O)Cc1csc(NC(=O)NC2(C(F)(F)F)Oc3ccccc3O2)n1	.	.	.	17.6µM	.	.
O=C(O)CC/C(=N/Nc1ncc(C(F)(F)F)cc1Cl)C(=O)O	.	.	.	18µM	.	.
CC1(C)C(c2ccco2)=[N+]([O-])C2(CCCCC2=O)N1O (configuration not stated)	.	.	.	.	.	.
CCn1c(SCC(=O)c2ccc(O)c(O)c2)nnc1-c1ccccc1OC	.	.	.	25µM	.	.
C=CCc1c(C)nc(-c2ccccc2)nc1Nc1ccc(O)cc1	.	.	14µM	.	.	.
Cc1ccc(C)c(-c2nn(-c3cc(N4CCN(CCO)CC4)ccc3[N+](=O)[O-])c(=O)c3ccccc23)c1	.	.	16µM	.	.	.
Cc1cc2oc(=O)c(CC(=O)NCCc3ccccc3F)c(C)c2c2occ(C(C)(C)C)c12	/	/	/	.	/	/
CC(=O)N1CCN(c2ccc(NCc3ccc(C)cc3)cc2)CC1	.	.	.	19.8µM	.	.
CC(=O)Oc1ccc(C(=C2CCCCC2)c2ccc(OC(C)=O)cc2)cc1	.	.	.	/	/	/
